The list is not random: actives were taken first. Their share in the collection is about 4.9%.
Mdm2-MdmX inh: inhibitors of human Mdm2-MdmX association, primary screen, cell-based, luminescence, split luciferase, SaOS-2, uHTS. Protein Mdm4 (Homo sapiens) + E3 ubiquitin-protein ligase Mdm2 (Homo sapiens), …. AID 485346, 2010. SaOS-2 split-luciferase Mdm2/MdmX complementation. hit rate 3% among 330,000. inhibition, % at 8 µM;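 active = inhibition of at least 50% at 8 µM in the primary screen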
PP1 counter: PP1-alpha phosphatase inhibitors, primary screen, counter-screen for PP5 inhibitor project, biochemical, fluorescence, OMFP substrate, single point. Serine/threonine-protein phosphatase PP1-alpha catalytic subunit (Homo sapiens), P62136. purified PP1alpha. inhibition, % at 6.7 µM. hit rate 0.9% among 320,000. AID 2235, 2010;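 active = inhibition above the mean inhibition of all tested compounds plus 3 SD, computed separately for each screening campaign, cut at about 15% in these data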
Calb FLC: C. albicans growth inhibition with fluconazole, primary screen, CaCi-2 strain, Alamar Blue fluorescence. C. albicans CaCi-2 (fluconazole-resistant clinical isolate) + fluconazole, 48 h. AID 1979, 2009. hit rate 0.57% among 300,000. growth inhibition, % (no concentration beside the values);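 active = growth inhibition above about 58% in most replicates, limit read from the data, passing the limit was not always enough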;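 note: all wells also contain fluconazole at 8 µg/ml as a sub-toxic cotreatment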
Beta apoptosis: inhibitors of cytokine-induced beta cell apoptosis, primary screen, luminescence; hit rate 0.8% among 300,000; protection from apoptosis, % (concentration not given with the values); INS-1E cytokine-induced death, ATP luminescence, 48 h; percent of positive-control rescue, neutral wells zero;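 active = Every replicate reaches about 75%, or at least half do and their mean reaches it too, limit read from the data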;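 note: higher means more ATP so stronger rescue from cytokine killing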
CSC inhib: cancer stem cell viability inhibitors, primary screen, luminescence. inhibition, % at 7.5 µM. AID 2717, 2010. cancer stem cell-like cells viability. hit rate 1.1% among 300,000; in the data active = inhibition above about 75%; tested in HMLE shEcad cells
PP5 inh: PP5 phosphatase inhibitors, primary screen, biochemical, fluorescence | purified PP5c, OMFP substrate fluorescence | inhibition, % at 6.7 µM | hit rate 0.18% among 320,000 | AID 1987, 2009;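 active = inhibition above the campaign's mean inhibition across all tested compounds plus 3 SD, cut at about 9.5% in these data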
Target sequence (P53041 whole entry, looked up): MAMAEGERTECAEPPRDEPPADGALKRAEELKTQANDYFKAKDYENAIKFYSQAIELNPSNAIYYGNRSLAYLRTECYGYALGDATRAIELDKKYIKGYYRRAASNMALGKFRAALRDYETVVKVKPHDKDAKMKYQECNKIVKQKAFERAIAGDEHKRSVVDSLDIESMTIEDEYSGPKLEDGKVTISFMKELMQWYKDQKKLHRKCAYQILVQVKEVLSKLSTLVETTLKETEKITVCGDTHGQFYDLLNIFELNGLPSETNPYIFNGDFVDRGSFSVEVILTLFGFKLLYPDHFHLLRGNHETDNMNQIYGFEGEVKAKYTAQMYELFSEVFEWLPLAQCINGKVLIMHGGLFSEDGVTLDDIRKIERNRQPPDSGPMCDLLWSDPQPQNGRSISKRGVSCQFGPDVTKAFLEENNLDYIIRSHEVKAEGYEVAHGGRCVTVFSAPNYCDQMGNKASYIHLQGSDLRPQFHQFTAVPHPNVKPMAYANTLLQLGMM
Mdm2 MdmX conf: Mdm2-MdmX complex disruptors, retested hits, confirmation, luminescence, single concentration; Mdm2-MdmX binding, luminescent assay; hit rate 55% among 10,000; inhibition, % at 8 µM; shares compounds with Mdm2-MdmX inh; in the data active = inhibition above about 40%
FLuc counter: full-length luciferase signal inhibition, confirmation, counter-screen for Mdm2/MdmX interaction inhibitor project, cell-based, single concentration, SaOS-2; shares compounds with Mdm2-MdmX inh; SaOS-2 full-length luciferase counterscreen, luminescence; inhibition, % at 8 µM; hit rate 77% among 6,200;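 active = mean inhibition at 8 µM reaching about 37%, which flags the compound as non-specific, limit read from the data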;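 note: p53-null SaOS-2 cells with luciferase driven by a doxycycline-inducible promoter; compound on cells about two nights before reading with doxycycline added after day one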
Large screens that a line does not name were inactive (follow-up assays come after a bar, where shown).

CCOC(=O)CC(NC(=O)C(CC)c1ccccc1)c1ccccc1Cl (stereo not drawn)	none
COc1cccc(CNC(=O)c2nnn(CC(=O)Nc3cccc(C)c3)c2N)c1	none
O=C(CN1C(=O)COc2ccccc21)NCCCN1CCN(Cc2ccccc2)CC1	none
Cc1[nH]c2ccccc2c1C(=O)NS(=O)(=O)Nc1ccc(Cl)cc1	none (no result: Beta apoptosis)
S=C(NCc1ccc2[nH]c3c(c2c1)CCCC3)Nc1ccccc1Cl	Mdm2-MdmX inh 64.2 (no result: CSC inhib) | Mdm2 MdmX conf inactive
COc1ccc(C(Sc2ccccc2)c2ccccc2)cc1OC (stereo not drawn)	none
Clc1ncnc2scc(C3COc4ccccc4O3)c12 (stereo not drawn)	Mdm2-MdmX inh 52 | Mdm2 MdmX conf inactive
COC(=O)CN1C(=O)[C@H]2[C@@H](c3ccc(C)o3)N3C(=O)CN(CC4CC4)C(=O)[C@@]3(C)[C@H]2C1=O	none
Cc1ccc(S(=O)(=O)N2CCN(C(=O)CSC(=S)N3CCCC3)CC2)c(C)c1	none (no result: Calb FLC, CSC inhib)
CC(C)=CCc1cc2c(=O)c3c(O)c4c(cc3oc2c(O)c1O)OC(C)C4(C)C (stereo not drawn)	Mdm2-MdmX inh 92, Calb FLC 95, Beta apoptosis 109 | Mdm2 MdmX conf inactive | FLuc counter 63
COc1ccccc1NC(=O)c1ccc(CN(c2cc(Cl)ccc2C)S(=O)(=O)c2ccccc2)cc1	Mdm2-MdmX inh 61 | Mdm2 MdmX conf inactive
Cc1cc(Br)ccc1NC(=O)CNC(=O)Cc1ccc(S(=O)(=O)N2CCOCC2)s1	none (no result: Calb FLC)
CNC(=S)N(CCCn1ccnc1)Cc1c(F)cccc1Cl	none
CN(c1cccc(NC(=O)CN2C(=O)c3ccccc3S2(=O)=O)c1)S(C)(=O)=O	Mdm2-MdmX inh 51 | Mdm2 MdmX conf inactive | FLuc counter 82
O=C1CC2(CCN(C(=O)c3ccc(Br)cc3)CC2)Oc2ccccc21	none
Cc1ccc(CNC(=O)CSc2nc3ccsc3c(=O)n2Cc2ccc(C(=O)O)cc2)cc1	none
CC(=O)NC1(C(F)(F)F)NC(=O)N(c2ccc(F)cc2)C1=O (stereo not drawn)	none
COc1ccc(-c2nc(N/N=C(\C)c3ccc(O)cc3)c3ccccc3n2)cc1	Mdm2-MdmX inh 85.6 | Mdm2 MdmX conf inactive
CCOC(=O)/C=c1\s/c(=C\c2ccccc2C)c(=O)n1CC(=O)NCc1ccc2c(c1)OCO2	Mdm2-MdmX inh 92 | Mdm2 MdmX conf 67 | FLuc counter 44
COc1ccc(-c2cc3ccccc3oc2=O)cc1NC(=O)c1ccc(Br)o1	Mdm2-MdmX inh 59 | Mdm2 MdmX conf inactive | FLuc counter inactive
COc1cc2c(cc1NC(=O)CN1C(=O)NC3(CCc4ccccc43)C1=O)oc1ccccc12 (stereo not drawn)	Mdm2-MdmX inh 69 | Mdm2 MdmX conf inactive
Cc1ccc(S(=O)(=O)NC(CC(=O)NCC2CCCO2)c2ccccc2)cc1 (stereo not drawn)	none
O=C(c1c(F)c(F)c(F)c(F)c1F)N1CCN(c2cccc(C(F)(F)F)c2)CC1	Mdm2-MdmX inh 58 | Mdm2 MdmX conf inactive
CCn1nc(C(=O)OCC(=O)N2CC(=O)Nc3ccccc32)c2ccccc2c1=O	none
Cc1ccc(C)c(NC(=S)NCc2ccc3[nH]c4c(c3c2)CCCC4)c1	Mdm2-MdmX inh 63.6 (no result: CSC inhib) | Mdm2 MdmX conf inactive
Cc1ccccc1OCC(O)CNC1CCC(NCC(O)COc2ccccc2C)CC1 (stereo not drawn)	Mdm2-MdmX inh 100, Beta apoptosis 113, CSC inhib 109 | Mdm2 MdmX conf 100 | FLuc counter 52
Cc1ccc2nc(N(CCCN(C)C)C(=O)c3cc(-c4cccs4)nc4ccccc34)sc2c1	Mdm2-MdmX inh 96, PP1 counter 17, CSC inhib 103 | Mdm2 MdmX conf 46 | FLuc counter 37
CCC(C)NC(=O)C1CCN(S(=O)(=O)c2cc([N+](=O)[O-])ccc2Cl)CC1 (stereo not drawn)	none
COc1ccc(S(=O)(=O)N(C)C)cc1NCC(=O)Nc1cccc(C#N)c1	none
COc1ccccc1C(=O)COC(=O)CSC(C)C(=O)Nc1cc(C)on1 (stereo not drawn)	none
N=c1c(C(=O)NC2CCCCC2)cc2c(=O)n3ccccc3nc2n1Cc1ccccc1	none
O=S(=O)(c1ccccc1)c1nnn2c1nc(NC1CCN(Cc3ccccc3)CC1)c1cc(Cl)ccc12	Mdm2-MdmX inh 100 | Mdm2 MdmX conf inactive | FLuc counter 52
CCOC(=O)c1sc(NC(=O)CCN2CCN(C)CC2)c(C(=O)OCC)c1C	none
O=C(CCCN1C(=O)/C(=C\c2ccccc2)SC1=S)N1CCOCC1	Mdm2-MdmX inh 51 (no result: PP1 counter, Calb FLC, PP5 inh) | Mdm2 MdmX conf inactive
Cc1ccccc1-c1cc(C(=O)Nc2sc(C(=O)OC(C)C)c(C)c2C#N)c2ccccc2n1	Mdm2-MdmX inh 72, CSC inhib 111 | Mdm2 MdmX conf 95 | FLuc counter inactive
CN(C)c1ccc(NC(=O)CN2CCC(O)(c3ccccc3)CC2)cc1	none
CCN(CC(=O)Nc1ccc(NC(C)=O)cc1)C(=O)c1ccccc1CCc1ccccc1	CSC inhib inconclusive
O=C(c1ccc2c(c1)[nH]c(=S)n1c3ccccc3nc21)N1CCN(c2cccc(Cl)c2)CC1	Mdm2-MdmX inh 85, Beta apoptosis 82 | Mdm2 MdmX conf inactive
CC(C)(C)c1nc(SCC(=O)Nc2nc3c(s2)CCCC3)c2ccccc2n1	Mdm2-MdmX inh 98, CSC inhib 119 | Mdm2 MdmX conf 93 | FLuc counter 54
COc1ccc(-c2nnc(NC(=O)c3ccc([N+](=O)[O-])o3)o2)c(OC)c1	none
COc1ccc(C(=O)CC(=O)C(=O)Nc2ccc(Cl)cc2)cc1	none (no result: Mdm2-MdmX inh)
CCCCn1c(N)c(N(CCOC)C(=O)CN2c3ccccc3CC2C)c(=O)[nH]c1=O (stereo not drawn)	none (no result: Beta apoptosis)
Cc1ccc(C(C(=O)NCc2ccco2)N(C(=O)CNC(=O)c2cccs2)c2c(C)cccc2C)cc1 (stereo not drawn)	Mdm2-MdmX inh 52.1 | Mdm2 MdmX conf 53.1 | FLuc counter 64.6
COc1cc(C(=O)Nc2ccc(Oc3ncnc4sc(-c5ccccc5)cc34)cc2)cc(OC)c1OC	Mdm2-MdmX inh 52.6 (no result: CSC inhib) | Mdm2 MdmX conf inactive
Cc1ccc(C#N)c(SCc2nnc(-c3ccc(Cl)cc3)o2)n1	Mdm2-MdmX inh 88 | Mdm2 MdmX conf 92 | FLuc counter 57
CCOC(=O)c1c(C)[nH]c(C(=O)CSc2nnnn2-c2ccc(C)cc2)c1C	Mdm2-MdmX inh 66 | Mdm2 MdmX conf inactive
N#Cc1c(NC(=O)CSc2ncc(-c3ccccc3)n2CC2CCCO2)sc2c1CCCC2 (stereo not drawn)	Mdm2-MdmX inh 76 (no result: CSC inhib) | Mdm2 MdmX conf 42 | FLuc counter 67
COc1ccccc1-c1nnc(NC(=O)c2ccc(S(=O)(=O)N(C)C)cc2)o1	none

Source: PubChem
